# Data as given in the supplement of paper PMC11732987, “Enantioselective OTUD7B fragment discovery through chemoproteomics screening and high-throughput optimisation” (Communications Chemistry, 2025).
# A number with no mark means an inactive call.
# Key:
# Experiment in all cases: log2 ratio of Biotin-Ahx-Ub-VS probe labelling (fragment/DMSO); higher = less target engagement (more negative = stronger competition), active = hit call of the paper (q ≤ 0.05, log2 ratio ≤ -1)
# Conditions in all cases: compound concentration: 200 uM; treatment time: 3 h
# ALG13 = target: T1, ALG13 (UniProt Q9NP73)
# T1 sequence (whole entry): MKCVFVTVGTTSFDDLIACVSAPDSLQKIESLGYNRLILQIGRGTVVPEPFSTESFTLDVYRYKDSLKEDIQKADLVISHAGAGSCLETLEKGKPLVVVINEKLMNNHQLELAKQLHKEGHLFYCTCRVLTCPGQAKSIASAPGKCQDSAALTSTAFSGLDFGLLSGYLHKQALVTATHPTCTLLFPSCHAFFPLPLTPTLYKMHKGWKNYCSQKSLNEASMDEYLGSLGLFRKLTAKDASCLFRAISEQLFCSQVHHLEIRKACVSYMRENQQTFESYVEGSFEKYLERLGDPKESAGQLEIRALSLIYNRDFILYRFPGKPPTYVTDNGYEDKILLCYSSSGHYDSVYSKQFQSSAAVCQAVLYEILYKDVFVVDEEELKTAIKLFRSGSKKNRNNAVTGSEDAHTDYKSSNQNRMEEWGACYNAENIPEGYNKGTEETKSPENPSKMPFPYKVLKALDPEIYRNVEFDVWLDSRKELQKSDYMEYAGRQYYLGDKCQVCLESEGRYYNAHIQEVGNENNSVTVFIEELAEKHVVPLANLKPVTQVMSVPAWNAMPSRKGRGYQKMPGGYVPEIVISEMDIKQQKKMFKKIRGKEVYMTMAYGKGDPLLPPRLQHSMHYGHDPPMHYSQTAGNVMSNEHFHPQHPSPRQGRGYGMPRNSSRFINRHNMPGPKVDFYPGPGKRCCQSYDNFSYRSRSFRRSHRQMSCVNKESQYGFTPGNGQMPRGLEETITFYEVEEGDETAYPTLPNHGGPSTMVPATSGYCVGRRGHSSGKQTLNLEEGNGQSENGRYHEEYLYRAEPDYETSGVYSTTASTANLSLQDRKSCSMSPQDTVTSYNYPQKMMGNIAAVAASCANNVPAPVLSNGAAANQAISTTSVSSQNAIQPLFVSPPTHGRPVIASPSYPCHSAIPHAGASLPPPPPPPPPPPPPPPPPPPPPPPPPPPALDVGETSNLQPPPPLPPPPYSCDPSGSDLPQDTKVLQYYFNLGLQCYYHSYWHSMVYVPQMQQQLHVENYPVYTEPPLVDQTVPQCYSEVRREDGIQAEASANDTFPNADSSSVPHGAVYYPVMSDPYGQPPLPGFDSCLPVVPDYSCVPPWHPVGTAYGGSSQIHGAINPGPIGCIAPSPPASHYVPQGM
# Procedure, shortened: (§1)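 HEK293T lysate (495 µg per sample, in Tris/CHAPS/IGEPAL buffer with protease inhibitors) was treated in triplicate with fragment at 200 µM or with DMSO for 3 h. It was then treated with Biotin-Ahx-Ub-VS (0.5 µM final) for 1 h. Labelled DUBs were NeutrAvidin-enriched, digested with LysC and trypsin, and run by diaPASEF LC-MS/MS. Spectronaut label-free quantities were global-median-normalised. Values are average log2 ratios fragment/DMSO by unpaired t-test, using proteins with ≥2 unique peptides.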
# ATXN3 = ATXN3 (UniProt P54252)
# Procedure, shortened: as §1
# BAP1 = target: T2, BAP1 (UniProt Q92560)
# T2 sequence (whole entry): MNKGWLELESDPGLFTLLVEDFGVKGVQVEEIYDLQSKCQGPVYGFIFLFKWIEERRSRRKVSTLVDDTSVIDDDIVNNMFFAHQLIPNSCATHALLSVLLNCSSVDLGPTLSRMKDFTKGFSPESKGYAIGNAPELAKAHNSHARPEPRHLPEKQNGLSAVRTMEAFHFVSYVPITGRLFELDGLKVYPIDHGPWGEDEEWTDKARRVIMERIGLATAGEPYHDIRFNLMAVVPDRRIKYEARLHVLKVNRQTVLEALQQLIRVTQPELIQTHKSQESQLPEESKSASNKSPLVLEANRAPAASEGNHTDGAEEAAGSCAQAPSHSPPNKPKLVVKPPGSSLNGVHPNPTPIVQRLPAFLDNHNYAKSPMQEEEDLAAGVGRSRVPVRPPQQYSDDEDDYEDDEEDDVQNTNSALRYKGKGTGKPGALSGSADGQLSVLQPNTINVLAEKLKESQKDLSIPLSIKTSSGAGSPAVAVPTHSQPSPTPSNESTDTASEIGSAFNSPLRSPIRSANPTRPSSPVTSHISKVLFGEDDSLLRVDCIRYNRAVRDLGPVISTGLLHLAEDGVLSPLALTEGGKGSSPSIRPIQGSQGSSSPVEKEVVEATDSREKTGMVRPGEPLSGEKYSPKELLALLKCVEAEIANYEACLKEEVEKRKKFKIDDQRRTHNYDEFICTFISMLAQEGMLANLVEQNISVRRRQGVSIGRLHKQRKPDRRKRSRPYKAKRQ
# Procedure, shortened: as §1
# EIF3F = EIF3F (UniProt O00303)
# Procedure, shortened: as §1
# EIF3H = EIF3H (UniProt O15372)
# Procedure, shortened: as §1
# FAM105A = target: T3, FAM105A (UniProt Q9NUU6)
# T3 sequence (whole entry): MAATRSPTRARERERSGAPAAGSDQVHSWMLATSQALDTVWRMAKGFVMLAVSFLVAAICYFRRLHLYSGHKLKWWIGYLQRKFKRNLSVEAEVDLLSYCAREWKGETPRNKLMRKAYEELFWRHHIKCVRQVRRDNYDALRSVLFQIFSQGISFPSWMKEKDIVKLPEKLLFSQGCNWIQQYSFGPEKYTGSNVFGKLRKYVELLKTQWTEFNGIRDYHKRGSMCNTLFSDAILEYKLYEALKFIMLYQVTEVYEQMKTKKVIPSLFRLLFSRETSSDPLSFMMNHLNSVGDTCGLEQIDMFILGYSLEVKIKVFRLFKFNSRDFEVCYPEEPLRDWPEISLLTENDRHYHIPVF
# Procedure, shortened: as §1
# OTUB1 = OTUB1 (UniProt Q96FW1)
# Procedure, shortened: as §1
# OTUD4 = target: T4, OTUD4 (UniProt Q01804)
# T4 sequence (whole entry): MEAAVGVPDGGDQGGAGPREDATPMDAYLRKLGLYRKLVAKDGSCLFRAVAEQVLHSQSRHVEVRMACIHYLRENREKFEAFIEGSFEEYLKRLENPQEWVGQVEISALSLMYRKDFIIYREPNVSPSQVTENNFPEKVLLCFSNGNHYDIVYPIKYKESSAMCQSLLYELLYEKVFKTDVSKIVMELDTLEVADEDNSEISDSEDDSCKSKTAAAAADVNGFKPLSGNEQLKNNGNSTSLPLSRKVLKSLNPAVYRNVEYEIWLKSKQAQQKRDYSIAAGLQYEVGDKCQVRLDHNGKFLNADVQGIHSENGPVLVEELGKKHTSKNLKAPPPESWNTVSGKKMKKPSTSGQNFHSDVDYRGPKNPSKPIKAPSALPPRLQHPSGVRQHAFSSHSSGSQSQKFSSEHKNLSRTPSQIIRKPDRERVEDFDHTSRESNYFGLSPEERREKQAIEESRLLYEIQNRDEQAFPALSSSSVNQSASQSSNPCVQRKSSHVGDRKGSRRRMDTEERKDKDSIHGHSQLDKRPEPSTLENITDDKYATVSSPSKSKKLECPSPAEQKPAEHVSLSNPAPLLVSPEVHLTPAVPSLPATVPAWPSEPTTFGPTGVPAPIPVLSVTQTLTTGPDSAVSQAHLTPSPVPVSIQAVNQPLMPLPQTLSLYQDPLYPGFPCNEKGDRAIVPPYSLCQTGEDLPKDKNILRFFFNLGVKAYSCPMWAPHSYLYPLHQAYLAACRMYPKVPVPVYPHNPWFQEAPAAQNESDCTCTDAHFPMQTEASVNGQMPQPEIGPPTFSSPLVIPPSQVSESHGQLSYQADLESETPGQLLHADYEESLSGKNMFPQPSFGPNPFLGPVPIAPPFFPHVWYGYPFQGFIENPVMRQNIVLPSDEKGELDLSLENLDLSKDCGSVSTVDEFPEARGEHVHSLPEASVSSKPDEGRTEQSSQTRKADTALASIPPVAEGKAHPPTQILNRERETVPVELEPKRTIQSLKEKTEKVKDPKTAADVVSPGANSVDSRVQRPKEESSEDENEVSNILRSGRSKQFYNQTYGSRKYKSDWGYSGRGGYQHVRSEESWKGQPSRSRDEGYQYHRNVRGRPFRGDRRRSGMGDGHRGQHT
# Procedure, shortened: as §1
# OTUD5 = target: T5, OTUD5 (UniProt Q96G74)
# T5 sequence (whole entry): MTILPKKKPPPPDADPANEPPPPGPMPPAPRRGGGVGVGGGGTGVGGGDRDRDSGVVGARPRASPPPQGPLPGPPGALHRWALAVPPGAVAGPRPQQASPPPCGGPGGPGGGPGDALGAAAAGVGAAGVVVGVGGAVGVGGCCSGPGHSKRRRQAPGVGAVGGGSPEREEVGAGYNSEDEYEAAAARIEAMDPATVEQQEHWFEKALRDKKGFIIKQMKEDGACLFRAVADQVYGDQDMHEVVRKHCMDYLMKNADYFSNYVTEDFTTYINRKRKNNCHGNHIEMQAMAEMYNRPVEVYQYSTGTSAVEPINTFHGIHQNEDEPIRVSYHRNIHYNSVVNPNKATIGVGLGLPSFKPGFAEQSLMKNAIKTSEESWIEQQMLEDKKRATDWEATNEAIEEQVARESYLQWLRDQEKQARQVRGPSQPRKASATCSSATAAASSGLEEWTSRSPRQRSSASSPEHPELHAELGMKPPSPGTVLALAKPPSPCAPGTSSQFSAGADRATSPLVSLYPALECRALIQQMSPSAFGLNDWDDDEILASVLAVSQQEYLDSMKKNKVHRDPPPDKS
# Procedure, shortened: as §1
# Chain of ATXN3 (P54252 whole entry): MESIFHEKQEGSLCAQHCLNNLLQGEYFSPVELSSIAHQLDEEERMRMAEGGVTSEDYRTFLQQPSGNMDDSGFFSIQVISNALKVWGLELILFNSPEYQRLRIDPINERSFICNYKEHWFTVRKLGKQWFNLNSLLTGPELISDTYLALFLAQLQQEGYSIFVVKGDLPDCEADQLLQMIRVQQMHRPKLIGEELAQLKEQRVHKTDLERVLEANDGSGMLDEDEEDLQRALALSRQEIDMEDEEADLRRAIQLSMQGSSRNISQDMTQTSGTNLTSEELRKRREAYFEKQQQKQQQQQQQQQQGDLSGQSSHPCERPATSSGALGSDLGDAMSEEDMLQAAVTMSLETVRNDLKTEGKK
# Chain of OTUB1 (Q96FW1 whole entry): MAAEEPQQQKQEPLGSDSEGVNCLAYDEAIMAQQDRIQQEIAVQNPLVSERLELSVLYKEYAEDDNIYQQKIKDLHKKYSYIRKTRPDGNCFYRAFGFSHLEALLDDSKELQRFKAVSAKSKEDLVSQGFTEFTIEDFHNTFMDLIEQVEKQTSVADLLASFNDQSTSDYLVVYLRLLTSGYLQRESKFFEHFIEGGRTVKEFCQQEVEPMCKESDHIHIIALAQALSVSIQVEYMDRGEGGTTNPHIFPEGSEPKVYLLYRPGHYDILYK
# Chain of EIF3F (O00303 whole entry): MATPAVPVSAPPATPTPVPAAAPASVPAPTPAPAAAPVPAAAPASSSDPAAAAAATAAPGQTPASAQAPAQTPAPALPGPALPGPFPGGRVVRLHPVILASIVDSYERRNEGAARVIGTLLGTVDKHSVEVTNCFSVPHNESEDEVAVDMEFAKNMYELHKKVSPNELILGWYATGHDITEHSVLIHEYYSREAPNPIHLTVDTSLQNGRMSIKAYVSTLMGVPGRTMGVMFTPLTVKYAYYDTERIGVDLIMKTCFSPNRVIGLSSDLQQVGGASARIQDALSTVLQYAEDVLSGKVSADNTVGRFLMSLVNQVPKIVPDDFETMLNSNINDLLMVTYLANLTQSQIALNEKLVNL
# Chain of EIF3H (O15372 whole entry): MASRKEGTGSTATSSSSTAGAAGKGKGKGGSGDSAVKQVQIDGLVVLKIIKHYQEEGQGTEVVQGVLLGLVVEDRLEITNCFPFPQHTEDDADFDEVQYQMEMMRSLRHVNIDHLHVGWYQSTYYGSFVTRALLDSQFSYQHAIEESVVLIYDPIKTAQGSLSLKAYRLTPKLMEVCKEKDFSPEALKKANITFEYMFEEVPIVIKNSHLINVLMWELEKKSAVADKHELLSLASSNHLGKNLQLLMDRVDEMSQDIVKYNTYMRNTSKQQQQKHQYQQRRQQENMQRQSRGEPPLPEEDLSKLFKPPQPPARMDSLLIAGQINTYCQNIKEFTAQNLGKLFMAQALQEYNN
compound,measurement,setting,value
O=C(CCl)NC(Cn1ccccc1=O)c1ccccc1 (centres undefined),log2 ratio of Biotin-Ahx-Ub-VS probe labelling,ALG13,0.152
same,log2 ratio of Biotin-Ahx-Ub-VS probe labelling,ATXN3,-0.00539
same,log2 ratio of Biotin-Ahx-Ub-VS probe labelling,BAP1,-1.18 (active)
same,log2 ratio of Biotin-Ahx-Ub-VS probe labelling,EIF3F,0.0892
same,log2 ratio of Biotin-Ahx-Ub-VS probe labelling,EIF3H,-0.0521
same,log2 ratio of Biotin-Ahx-Ub-VS probe labelling,FAM105A,0.0796
same,log2 ratio of Biotin-Ahx-Ub-VS probe labelling,OTUB1,-0.3
same,log2 ratio of Biotin-Ahx-Ub-VS probe labelling,OTUD4,-0.122
same,log2 ratio of Biotin-Ahx-Ub-VS probe labelling,OTUD5,-0.104
